# According to PubChem BioAssay AID463173 (ICCB-Longwood Screening Facility, Harvard Medical School, 2010):
# In all, about 52,000 compounds went through this assay and about 1,700 (3.3%) were called active. For the sample, actives were picked, then their nearest neighbours and some compounds at random. A number with no mark means an inactive call. Rule as the data show it: active = survival mostly below about 52% (no sharp cut-off); inactive = mostly above about 56%.
# Test system: Wild type
# Assay: S. aureus survival, RN4220 and DeltatarO strains – OD600, teichoic acid synthesis inhibitors, primary screen (AID 463173)
# Settings: S. aureus RN4220 wild type/DeltatarO growth, OD600, 18 h, active compounds read low, screened at 18.75 µg/mL (by protocol)
row,SMILES,survival
1,CCc1cccc(CC)c1NC(=O)CN(C)S(=O)(=O)c1ccc2c(c1)n(C)c(=O)c(=O)n2C,81%
2,COc1cc2c(-c3ccccc3Cl)nc3c(c(C)nn3-c3ccccc3)c2cc1OC,73%
3,CCCCNC(=O)C1CCN(S(=O)(=O)c2ccc3c(ccn3CC)c2)CC1,124%
4,CN(C)c1ccc(C(CNS(=O)(=O)c2ccc(Cl)cc2)N2CCCC2)cc1 (stereo not given),-3% (active)
5,COc1ccc(NC(=O)Cn2c(=O)n(CCCCCC(=O)NCc3ccc4c(c3)OCO4)c(=O)c3sccc32)cc1Cl,89%
6,Cc1ccc(C(=O)N2CCN(c3ccccc3F)CC2)cc1NC(=O)c1nsc2ccccc12,87%
7,COc1ccc(CNC(=O)c2ccc3nc(CCc4ccccc4)oc3c2)cc1OC,71%
8,CC(C)(C)c1ccc(C(=O)NC2(C(F)(F)F)NC(=O)N(CCc3ccccc3)C2=O)cc1 (stereo not given),43%
9,CCOC(=O)CSc1nc2ccc(NC(=O)c3ccc(Cl)cc3)cc2s1,90%
10,CCOc1cc(CNc2ccc(O)cc2)cc(Cl)c1OCc1ccccc1,-5% (active)
11,CCc1ccccc1NC(c1nnc(-c2cccc(F)c2)o1)c1ccc(F)cc1Cl (stereo not given),86%
12,Cc1ccc(S(=O)(=O)Nc2cccc(-c3ccc(N4CCC(C)CC4)nn3)c2)s1,-3% (active)
13,CN(C)c1ccc(CNC(=O)C2CCN(c3nc4ccccc4[nH]3)CC2)cc1,45%
14,O=S1(=O)c2ccccc2N(Cc2ccccc2Cl)c2ccccc21,80%
15,CCCC(=O)n1nc(-c2cccnc2)nc1NCc1ccc(OC)cc1,86%
16,CCOc1ccc(NC(=O)C(=O)NCCc2sc(-c3ccc(C)cc3)nc2C)cc1,55%
17,O=C(Nc1cc(F)ccc1F)c1ccc(CN2CC(=O)N3CCCCC3C2=O)cc1 (stereo not given),76%
18,COc1ccc(N2CCN(C(=O)c3cc4c(=O)n(Cc5cccs5)ccc4nc3C)CC2)cc1,101%
19,O=C(CSc1nc2c([nH]c3ccccc32)c(=O)n1-c1ccccc1)N1CCCCCC1,78%
20,CC1=C(C(=O)NCc2cccc(F)c2)C2(CCCCCC2)OC1=O,65%
21,CCn1ccc2cc(S(=O)(=O)N3CCC(C(=O)NCc4ccc(F)cc4)CC3)ccc21,80%
22,Cn1ncc2c(N3CCN(c4ccccc4Cl)CC3)ncnc21,127%
23,COc1ccc(OC)c(CNC(=O)C2CCN(S(=O)(=O)c3cn(C)cn3)CC2)c1,82%
24,O=C(CSC1=Nc2ccccc2C2=NC(Cc3ccccc3)C(=O)N12)Nc1cccc(Cl)c1 (stereo not given),76%
25,Cc1ccc(CNC(=O)c2c(C)oc3ncnc(N4CCOCC4)c23)cc1,-1% (active)

row,SMILES,survival
1,CCCCSc1nc(-c2cccc(OC)c2)nc2c1Cc1c(CO)cnc(C)c1O2,86%
2,CCOC(=O)c1scc(-c2ccc(C)cc2)c1S(=O)(=O)Nc1ccc(F)c(F)c1,72%
3,CC(C)CCNC(=O)C(=O)Nc1c2c(nn1-c1ccccc1)CS(=O)(=O)C2,90%
4,CCOC(=O)c1cnc2c(C)c(Cl)ccc2c1NCCc1ccc(OC)c(OC)c1,4% (active)
5,CC1CCCCN1CCCNC(=O)c1ccc2c(c1)sc1nc(-c3ccc(F)cc3)cn12 (stereo not given),26%
6,CCOc1ccc(CCNC(=O)Cn2nnc(-c3ccccc3)n2)cc1OCC,98%
7,CC(=O)c1ccc(NC(=O)CC2Nc3cccc4cccc(c34)NC2=O)cc1 (stereo not given),96%
8,CCc1ccccc1N(C)C(=O)c1cc2c(Cl)nc3ccc(C)cc3c2s1,0% (active)
9,CCNC(=S)N1CCC(n2cnc3ccccc32)CC1,98%
10,CCCCC(=O)Nc1ccc(NC(=O)C2CC2)nc1,101%
11,COc1cccc(NC(=O)CSc2ncc3c(n2)-c2ccc(Cl)cc2N(C)S3(=O)=O)c1,10% (active)
12,Cc1ccc(NC(=O)Cc2coc3ccc(C(C)C)cc23)cc1Cl,53%
13,CCCCNC(=O)c1cccc(-n2c(C)nc3cccnc32)c1,73%
14,CCc1ccc(OCC(=O)Nc2ccc3c(c2)c2ccccc2n3CC)c(Br)c1,-6% (active)
15,CC(=O)c1ccc(N2CCN(C(=O)CCn3cnc4onc(-c5ccc(F)cc5)c4c3=O)CC2)cc1,-6% (active)
16,CCOC(=O)c1c(C)oc2nc(C)nc(N3CCN(c4ccccc4)CC3)c12,68%
17,Cc1cccc(C)c1NC(=O)CN1C(=O)CCSc2ccc(S(=O)(=O)N3CCCC3)cc21,72%
18,O=C(/C=C/c1ccc(Cl)cc1)Nc1nc(-c2cccs2)ns1,75%
19,CCOC(=O)Cn1c(=O)n(CC2CCCO2)c2nc(-c3ccccc3)nc(C(N)=O)c21 (stereo not given),56%
20,Cc1ccc(-c2[nH]c3ccccc3c2SCCNC(=O)c2ccc(S(=O)(=O)N3CCOCC3)cc2)cc1,81%
21,Cc1ccccc1Cc1c(C)nc2c(-c3ccccc3)c(C)[nH]n2c1=O,-13% (active)
22,COc1ccc(-c2cc(C(F)(F)F)nc(SCC(=O)N3CCCCC3)n2)cc1OC,90%
23,CC1CCCCN1CC(=O)N1CCCc2c1c(=O)oc1ccc(OCc3ccccc3)cc21 (stereo not given),43%
24,Cc1ccc(Cl)cc1NCc1nnc2n1CCCCC2,75%
25,CCCCOC(=O)c1cccc(NC(=O)/C=C/c2ccccc2Cl)c1,7% (active)
